Molecules are shown by their SMILES. Out of some 220,000 compounds screened, about 3,300 (1.5%) were called active. The sample holds actives, similar compounds and a random draw of the others, so the mix is not that of the screen.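 Rule for the calls: active = compounds that cut the protein-peptide binding signal by more than 50% relative to plate controls in a single-dose test; inactive = the rest.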

The inhibition is the change of the read-out against control, counted positive when it falls.

Chain of Induced myeloid leukemia cell differentiation protein Mcl-1 (Homo sapiens) (Q07820 whole entry, looked up): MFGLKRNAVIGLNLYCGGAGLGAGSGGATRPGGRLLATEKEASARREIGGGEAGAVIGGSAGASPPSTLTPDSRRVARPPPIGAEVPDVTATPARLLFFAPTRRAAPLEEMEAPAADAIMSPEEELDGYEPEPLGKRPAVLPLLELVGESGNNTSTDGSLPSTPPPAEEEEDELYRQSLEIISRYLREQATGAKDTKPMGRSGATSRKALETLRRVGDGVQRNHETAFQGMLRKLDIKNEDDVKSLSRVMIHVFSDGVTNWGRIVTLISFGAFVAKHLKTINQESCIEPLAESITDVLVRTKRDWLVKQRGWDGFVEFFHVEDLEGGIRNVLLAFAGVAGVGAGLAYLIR

This assay has as its target Induced myeloid leukemia cell differentiation protein Mcl-1 (Homo sapiens) (UniProt Q07820). In words: disruptors of Mcl-1 and Noxa BH3 peptide – biochemical, TR-FRET, 1536-well, primary screen (AID 1022).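 Note: His-tagged Mcl-1 with rhodamine Noxa BH3 peptide and terbium anti-His antibody; 0% = Mcl-1 plus Noxa peptide wells and 100% = peptide-only wells.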 The settings on record: TR-FRET Mcl-1/Noxa peptide binding, 2 h; at 21.7 µM; hits give high values. For orientation: TR-FRET usually uses a lanthanide donor and a delayed reading to cut background.
As for `C/C=C/C(=O)Nc1ccc(N2CCN(c3ccc(C(F)(F)F)cn3)CC2)nc1`, the inhibition was 4.65% (inactive).
The figure for `N#Cc1c(C(F)(F)F)cc(-c2cccs2)nc1N1CCCCC1` is -6.66% (inactive).
With `Cc1ccc(C)c(SCc2nc3sc(C(=O)O)c(C)c3c(=O)[nH]2)c1` the figure was 7.18% (inactive); with `O=C1NC[C@@H](Cc2ccc(O)cc2)N(CCc2cccc(F)c2)C1=O`, 6.16% (inactive).
The figure for `COc1ccc(CCNC(=O)C(Sc2ccccn2)c2ccccc2)cc1OC` (stereo unspecified) is -11.6% (inactive); for `O=c1[nH]c(=S)[nH]c2[nH]c(=S)[nH]c12` it is 95.1% (active).
On to `O=C(Nc1ccc(-c2csc(Nc3cccc(C(F)(F)F)c3)n2)cc1)c1cccc(C(F)(F)F)c1`, for which the inhibition is 16.6% (inactive).
With `Cc1cnc(NC(=O)Cn2cnc3c2c(=O)n(C)c(=O)n3C)s1` the figure was 3.66% (inactive); with `FC(F)(F)c1cccc(Nc2ncnc3ccccc23)c1`, -37.6% (inactive).
Regarding `O=C(CSc1ncn[nH]1)Nc1nc(-c2cccc([N+](=O)[O-])c2)cs1`, the inhibition was 0.73% (inactive).
With `CC(=O)Nc1ccc(C(=O)/C=C/c2ccc[nH]2)cc1` the figure was 15.7% (inactive).
With `O=C(Nc1ccc(F)cc1)N1CCN(c2ccc(F)cc2)CC1` the figure was -20.8% (inactive); with `CCN(c1ccc(NC(=O)COC(=O)CCc2nc3ccccc3n2-c2ccccc2)cc1)C(C)C`, 79.3% (active).
The figure for `N#Cc1c(C(F)(F)F)cc(-c2ccc(Cl)cc2)nc1SCC(=O)O` is 6.22% (inactive); for `C=CCn1c2ccccc2c2nnc(SC(CC)C(=O)Nc3nc(C)c(C(=O)OCC)s3)nc21` (stereo unspecified) it is 11.2% (inactive); for `CN(C(=O)Nc1ccc(Cl)cc1)n1cnc2ccccc2c1=O` it is -0.02% (inactive).
As to `CCO[C@@H]1OC(C(=O)NC2CC2)=C[C@H](C)[C@H]1CCCO`, the inhibition is -4.75% (inactive).
The figure for `COC(=O)Cc1nc2ccccc2[nH]1` is 9.2% (inactive); for `O=C(NCCCN1CCN(c2ccc(F)cc2)CC1)Nc1ccc([N+](=O)[O-])cc1` it is 52% (active); for `COc1ccc(NC(=S)NCCN2CCC(C)CC2)cc1` it is 19.6% (inactive).
The figure for `CCOC(=O)C1C(c2ccc(OC)c(OC)c2)c2c([nH][nH]c2=O)CC1(C)O` (stereo unspecified) is -16.2% (inactive).
The figure for `Cc1ccccc1NC(=O)CN1C(=O)N/C(=C\c2cccn2-c2cccc(C(=O)O)c2)C1=O` is 40.1% (inactive).
As for `CSc1nnc(SCc2nc3sc(C(=O)O)c(C)c3c(=O)[nH]2)s1`, the inhibition was 70.6% (active).
For the compound `O=C(OC1CCCCC1=O)c1cccc(S(=O)(=O)NCc2ccccc2)c1` (stereo unspecified), the inhibition is -5.3% (inactive).
Take `CCOC(=O)/C=C/CN(C(=O)OC(C)(C)C)S(=O)(=O)N1CC=CC1`: the inhibition is -18% (inactive).
The figure for `CCC(C)N1C(=S)SC(C)(C)C1N(O)C(=O)NC1CCCCC1` (stereo unspecified) is -0.12% (inactive).
The figure for `Cc1[nH]c2ccccc2c1/C=N\NC(=O)Cn1nnc(-c2ccccc2)n1` is 62.8% (active).
As for `CSC1=NCCN1C(=O)Cc1cccc2ccccc12`, the inhibition is -0.87% (inactive).
Take `COC(=O)c1scc(C)c1NC(=O)CSc1ccc(Cl)cc1`: the inhibition was 2.67% (inactive).
With `CC(=O)Nc1cccc(/C(C)=N/NC(=O)c2ccccc2Cl)c1`, the inhibition was 12.1% (inactive).
The figure for `Brc1ccc(CSc2ccc(-c3ccco3)nn2)cc1` is 5.62% (inactive); for `Nc1c(N(CCO)C(=O)C2CCCCC2)c(=O)[nH]c(=O)n1Cc1ccccc1` it is 24.7% (inactive).
With `COC(=O)c1cn(C(=O)c2ccc(Cl)cc2)c2ccccc12` the figure was -1.27% (inactive); with `CC(=O)N/C(=C\c1ccc(F)cc1)C(=O)NC(Cc1ccccc1)C(=O)O` (stereo unspecified), -9.17% (inactive); with `COc1cccc2c(C)c(C(=O)O)[nH]c12`, 83.1% (active).
As for `O=C(O)c1ccc(NC(=O)c2cn(-c3ccccc3)nc2-c2ccc(Cl)cc2)cc1`, the inhibition is 17.5% (inactive).
As to `O=[N+]([O-])c1ccc(N/N=C/c2ccccc2)cc1`, the inhibition was 1.75% (inactive).
Take `COc1cc(NC(=O)c2ccc(CNc3c(N4CCCC4)c(=O)c3=O)cc2)cc(OC)c1OC`: the inhibition was 8.38% (inactive).
Regarding `COc1cc(/C=N\Nc2nc(-c3cccs3)c(NC(C)=O)s2)ccc1O`, the inhibition was 95.2% (active).
With `COc1ccccc1/C=C/C=N/NC(=O)CN1CCN(Cc2ccccc2)CC1` the figure was 0.78% (inactive); with `Cc1ccnc(Nc2nc3ccccc3s2)n1`, -8.28% (inactive); with `Cc1ccc2cc(/C=N/NC(=O)[C@@H]3CCCN3)c(Cl)nc2c1`, 5.95% (inactive).
Consider `Cc1nnc(N/N=C/c2cccs2)[nH]c1=O`, for which the inhibition is -2.37% (inactive).
The figure for `CSC1=N/C(=C\c2ccc3c(c2)OCO3)C(=O)S1` is 5.49% (inactive).
`CC(NC(=O)COC(=O)c1ccc(Cl)cc1O)c1ccc(F)cc1` (stereo unspecified): the inhibition is 0.03% (inactive).
With `COc1ccc(NC2=CC(=S)NC(C)(C)C2)cc1` the figure was 19.2% (inactive); with `Cc1cccc2c1-c1sc(C(=O)NCCCN3CCc4ccccc4C3)cc1CO2`, 11% (inactive); with `O=c1oc2ccccc2cc1-c1csc(Nc2ccc(O)cc2)n1`, 101% (active).
The figure for `CSc1sc(C(=O)NC(=O)NCc2cccnc2)c(C)c1-c1ccon1` is -5.48% (inactive); for `O=C(Cn1cnc2c(cnn2-c2ccccc2)c1=O)NCc1ccccc1` it is 6.36% (inactive).
Turning to `COc1ccc2nc(Nc3nc4ccc(NC(C)=O)cc4s3)sc2c1`, the inhibition is 70.9% (active).
With `Cc1ccccc1N1CCN(Cc2nc(Cc3ccccc3F)no2)CC1` the figure was 9.66% (inactive); with `CN(C)CCCNC(=O)c1ccc2[nH]c3ccccc3c2c1`, 3.04% (inactive); with `Oc1ccc2ccccc2c1N=Nc1nccs1`, -81.5% (inactive).
With `COc1cc(C(=S)NC2CCCCC2)ccc1O` the figure was 14.7% (inactive); with `C=C(C)C(=O)Nc1cccc(C2=NOC3(C2)C[C@H](C(N)=O)N(C(=O)C(c2ccccc2)c2ccccc2)C3)c1` (stereo partly specified), 79.5% (active); with `Cc1nnc(SCC(=O)N/N=C/c2cn(-c3ccccc3)nc2-c2ccc(F)cc2)n1-c1ccccc1`, -13.4% (inactive).
For the compound `COC(=O)c1nc(NC(=O)c2ccc(C(C)(C)C)cc2)n[nH]1`, the inhibition is 69.2% (active).
The figure for `COC(=O)c1nc(NC(=O)c2ccc(Cl)cc2)n[nH]1` is -8.02% (inactive).
Turning to `COc1ccc(N2CCC(CNC(=S)Nc3c(C)cccc3C)C2)cc1` (stereo unspecified), the inhibition is 17.1% (inactive).
On to `CCOC(=O)N1CCN(C(=O)c2ccc(S(=O)(=O)c3ccc(C)cc3)c(NC(C)=O)c2)CC1`, for which the inhibition is 2.03% (inactive).
For the compound `C/C=C(/C)C(=O)Nc1cccc(C2=NOC3(C2)C[C@@H](C(N)=O)N(C(=O)C2(C)CC2)C3)c1` (stereo partly specified), the inhibition is 10.3% (inactive).
With `CC(C)CNC(=S)NC(=O)c1ccc(Cl)cc1` the figure was 62.4% (active).
With `COc1ccc(-c2csc(Nc3ccc(O)cc3)n2)cc1` the figure was 69.4% (active); with `CCCN(CCC)S(=O)(=O)c1ccc(C(=O)NNC(=O)c2cc(OC)c(OC)c(OC)c2)cc1`, 14.9% (inactive); with `Cc1cc(C)c2c3c(sc2n1)C(c1ccccc1)C(C#N)=C(N)O3` (stereo unspecified), -16.3% (inactive).

The record behind these values is PubChem BioAssay AID1022 (Emory University Molecular Libraries Screening Center, 2008).
